BAZ2B inh – qHTS Assay for Inhibitors of BAZ2B. AlphaScreen BAZ2B-H3K14Ac peptide displacement. Potency, µM (titrated, usually from 114 µM), without a hit: at the highest dose activity change, negative = inhibition, actives largely listed as inhibitors. 4.4% of 360,000 active; also: potency is read from the fitted curve at half-maximal effect; % is scaled to controls: 0 for no effect and ±100 for the full control effect; nearly all actives have a fitted effect of over 60% in size
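BAZ2B 50 nM plus b-H3(5-23)K14Ac 50 nM, PBS pH 7.4/0.01% Tween-20, 30 min RT; compound added (max 110 uM), 30 min RT; streptavidin donor/Ni-chelate acceptor beads 10 ug/mL final, 20 min dark; AlphaScreen read.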
G9a inh – qHTS Assay for Inhibitors of Histone Lysine Methyltransferase G9a; Potency, µM (top dose mostly 102 µM), for the others: at the highest dose activity, negative = inhibition, usual class: inhibitors; G9a H3K9 monomethylation, AlphaScreen, 2 h; 8.8% of 350,000 active; also: potency is read from the fitted curve at half-maximal effect; % is scaled to controls: 0 for no effect and ±100 for the full control effect; nearly all actives have a fitted effect of over 75% in size
Target sequence (Q96KQ7 913-1193 limits assumed): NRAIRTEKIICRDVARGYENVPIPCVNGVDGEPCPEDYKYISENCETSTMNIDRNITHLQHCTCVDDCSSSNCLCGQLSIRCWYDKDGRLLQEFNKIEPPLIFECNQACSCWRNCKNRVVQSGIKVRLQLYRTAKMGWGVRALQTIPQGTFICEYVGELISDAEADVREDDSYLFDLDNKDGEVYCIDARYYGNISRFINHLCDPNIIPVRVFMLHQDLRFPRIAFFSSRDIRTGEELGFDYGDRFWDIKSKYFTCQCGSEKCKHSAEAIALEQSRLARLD
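Using a bead-based AlphaScreen, monomethylated H3K9 product from 2 h room-temperature reactions (G9a 20 nM, peptide 500 nM, SAM 20 uM) was detected with 0.5 ug/mL rabbit anti-H3K9me1 antibody.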
JMJD2A Tudor – qHTS Assay for Inhibitors of JMJD2A-Tudor Domain; Lysine-specific demethylase 4A (Homo sapiens), O75164; AlphaScreen JMJD2A-Tudor / H3K4me3 peptide binding; Potency, µM (doses to about 114 µM), inactives show at the top dose activity change, negative = inhibition, hits mostly inhibitors; 4.4% of 390,000 active; AID 504339, 2011; also: potency is read from the fitted curve at half-maximal effect; % is scaled to controls: 0 for no effect and ±100 for the full control effect; nearly all actives have a fitted effect of over 50% in size
CtBP-E1A inh – qHTS Assay for Inhibitors of the CtBP/E1A Interaction. AlphaScreen GST-E1A/His-CtBP binding, 1536-well; hits give low values. activity change, % (test concentration not listed). 0.49% of 340,000 active; in the data active = activity change below about -65%; inconclusive = mostly about -30% to -63%; also: % is scaled to controls: 0 for no effect and ±100 for the full control effect
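AlphaScreen with 125 nM GST-E1A and 125 nM His-CtBP (5X stocks) in Tris pH 8.0, 300 mM NaCl, BSA, Tween 20, TCEP. Compounds preincubated 2 h at 37 deg C, then glutathione donor/nickel acceptor beads added for 1 h at 37 deg C in dark.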
HP1b chromo inh – HTS for Inhibitors of HP1-beta Chromodomain Interactions with Methylated Histone Tails; AlphaScreen HP1-beta / biotin-H3K9me3 peptide binding; Chromobox protein homolog 1 (Homo sapiens), P83916; Potency, µM (titrated, usually from 114 µM), for the others: at the top dose activity change, negative = inhibition, most hits filed as inhibitors; 0.56% of 390,000 active; also: potency is read from the fitted curve at half-maximal effect; nearly all actives have a fitted effect of over 70% in size
Target sequence (P83916 whole entry, looked up): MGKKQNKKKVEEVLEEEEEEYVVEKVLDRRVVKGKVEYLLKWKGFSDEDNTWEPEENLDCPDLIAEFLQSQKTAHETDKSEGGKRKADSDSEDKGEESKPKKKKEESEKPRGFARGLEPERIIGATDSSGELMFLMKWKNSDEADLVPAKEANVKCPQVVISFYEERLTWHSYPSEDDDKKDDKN
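HP1-beta protein (50 nM final) preincubated 30 min at room temperature with biotinylated H3(1-18)K9me3 peptide (50 nM) in PBS pH 7.4, 0.01% Tween-20, then compound added for 30 min. AlphaScreen streptavidin donor/nickel chelate acceptor beads (10 ug/mL final), 30 min dark, luminescence read.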
Six1-Eya2 blk – qHTS Assay for Inhibitors of the Six1/Eya2 Interaction | AlphaScreen GST-Six1/His-Eya2 binding, biochemical; hits give low values | activity change, % (test concentration not listed) | AID 651725, 2012 | Homeobox protein SIX1 (Homo sapiens) + Protein phosphatase EYA2 (Homo sapiens), … | 0.56% of 360,000 active; in the data active = activity change below about -65%; inconclusive = mostly about -30% to -63%; also: % is scaled to controls: 0 for no effect and ±100 for the full control effect
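AlphaScreen luminescence read after one hour at 37 °C in darkness. Pin-transferred compounds met GST-Six1 and His-Eya2 protein (5X stock 250 nM/500 nM) plus glutathione donor and Ni-chelate acceptor beads (5X, 50 ug/mL).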
* = called active by the depositor; ? = inconclusive; . = not tested or not shown; [ ] = remark or other dose. The list is not random: actives were taken first. Their share in the collection is about 10%. Unless noted, calls follow the shape of the dose curve; as a rule, active = well fitted inhibition curve with a large enough effect; inconclusive = small, poorly fitted or top-dose-only effect; inactive = no such curve, though single readings can be large or run the other way.

SMILES | BAZ2B inh | G9a inh | JMJD2A Tudor | CtBP-E1A inh | HP1b chromo inh | Six1-Eya2 blk
CC(CC1C(C#N)=C(N)SC(N)=C1C#N)c1ccccc1 (stereo unspecified) | -23% | 10µM* | 56µM* | 3 | 13% | -2
CC1CCCCN1CCCNC(=O)c1c(O)nc2ccccn2c1=O (stereo unspecified) | -17% | ? | -11% | 4 | 20% | 4
COc1ccc(Br)cc1/C=N/NC(=O)C(c1ccncc1)N1CCOCC1 (stereo unspecified) | 4% | 2%[59 µM] | -13% | 8 | 14% | 4
Cn1c(=O)c(-c2ccccc2)nc2cnc(Oc3ccccc3)nc21 | . | 6%[12.7 µM] | . | . | . | .
CC1(C)Cc2c(c(=S)nc(-c3ccccc3)n2Cc2cccnc2)CO1 | -12% | 35µM* | -2% | -4 | 24% | -4
CCc1cccc(C)c1Nc1c(-c2ccc(SC)cc2)nc2sccn12 | 22µM* | 14µM* | ? | . | ? | .
CC(=O)c1c(C)[nH]c(C(=O)CSc2nnc(-c3ccco3)n2Cc2ccccc2)c1C | 50µM* | 40µM* | -14%[57.1 µM] | -13 | 9% | -9
CN(CCC#N)C(=O)COC(=O)c1ccc2c(=O)n3c(nc2c1)CCC3 | -2% | 10% | -17% | . | 32% | 0
CCC1=NN2C(=N)/C(=C\c3ccc(SCc4ccco4)o3)C(=O)N=C2S1 | 50µM* | 7.1µM* | ? | 0 | -15% | -23
Cc1ccc(C)c(S(=O)(=O)N(C)C2(C)CCS(=O)(=O)C2)c1 (stereo unspecified) | -2% | -2%[0.501 µM] | 2% | 8 | 35% | -1
CCOC(=O)C1=C(C)Nc2nc(=S)[nH]n2C1c1ccc(Cl)cc1 (stereo unspecified) | -29% | 1.3µM* | 16µM* | . | ? | -4
Cc1c(P(=O)(c2ccccc2)c2ccccc2)c2ccccc2n1C | . | . | 22µM* | . | . | .
COc1ccc2oc(=O)c(C(=O)Nc3ccccc3C)cc2c1 | 50µM* | 4%[0.501 µM] | -15% | . | 11% | ?
Cc1ccc(CNC(=O)c2cc3c(s2)-c2c(C)cccc2OC3)cc1 | -25% | 8%[59 µM] | -7% | . | 47% | .
COc1cccc(N2CCN(CC(=O)Nc3ccc(S(=O)(=O)N4CCCCCC4)cc3)CC2)c1 | -10% | 20%[12.7 µM] | ? | 4 | -13% | -17
CC(=C/C(=O)O)/C=C/c1ccc([N+](=O)[O-])cc1 | ? | 56µM* | -7% | 8 | 32% | 8
COc1cc(NS(=O)(=O)c2ccc(NC(=O)c3cccs3)cc2)nc(OC)n1 | -15% | -14% | -19% | -6 | -3% | -27
CCOC(=O)c1ccc(N2CCN(c3cc(C)ccc3C)CC2)c(N)c1 | ? | 45µM* | ? | -13 | 3% | -8
N#Cc1ccc(OCCN2CCc3ccccc3C2)cc1 | . | . | 25µM* | . | ? | -3
CCOC(=O)c1c(NC(=S)NCC2CCCO2)sc(C)c1C (stereo unspecified) | . | 4.5µM* | ? | 1 | ? | 0
CC(C)(C)CN1CCNC(=O)C1CC(=O)N1CCOc2ccccc2C1 (stereo unspecified) | -1% | 50µM* | -6% | -5 | 32% | -4
O=C(CCSc1ccccc1Cl)NNC(=O)c1ccncc1 | -3% | 0% | -4% | -3 | 36% | 6
CC1CCCCN1S(=O)(=O)c1ccc(S(=O)(=O)N2CCN(c3ccccc3)CC2)cc1 (stereo unspecified) | 7% | 50µM* | -1% | 0 | 30% | -1
Cc1cccc(N2C(=O)C(O)=C(C(=O)c3cccs3)C2c2ccccc2)n1 (stereo unspecified) | -16% | -49% | -6% | . | 47% | 5
Cc1ccc(-n2c(-c3cccnc3)n[nH]c2=S)c(C)c1 | 4% | 1.6µM* | 5µM* | -8 | 10% | -2

Screening results from PubChem BioAssay.
